Whole data set: some 81,000 sequences, median “one-hybrid fitness for binding parS DNA” near -0.17, cut for the highest 2% near 0.51. The sample as a whole holds a higher share of the highest values than the screen did.
B1: Caulobacter ParB omega fusion; a variant is named by its letters at X, in order, B8GW30 (parent)
chain: MESVVVGEPGMSEGRRGLGRGLSALLGEVDAAPAQAPGEQLGGSREAPIEILQRNPDQPRRTFREEDLEDLSNSIREKGVLQPILVRPSPDTAGEYQIVAGERAWRAAQRAGLKTVPIMVRELDDLAVLEIGIIENVQRADLNVLEEALSYKVLMEKFERTQENIAQTIGKSXSHVANXMRLLXLPDEVQSYLVSGELTAXHARAIAAAADPVALAKQIIEGGLSVRETEALARKAPNLSAGKSKGGRPPRVKDTDTQALESDLSSVLGLDVSIDHRGSTGTLTITYATLEQLDDLCNRLTRGI

Variants of: B1
Assay: one-hybrid fitness for binding parS DNA (scaled: cognate 1, non-cognate 0); higher = stronger binding
Conditions: with parS DNA site
Procedure, shortened: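 Values were rescaled so that cognate is 1 and non-cognate is 0. Each is a fitness, the log change in a variant's read ratio to wild type from Illumina reads of plasmids before and after selection, with three replicate libraries pooled and variants under 10 reads dropped. Selection of the Caulobacter ParB libraries, four specificity codons randomised, used E. coli USO with a HIS3 reporter, site 19 bp from the promoter, on M9-minus-histidine with 0.1 mM IPTG and 5 mM 3-AT for 48 hours at 37°C.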

Variant	one-hybrid fitness for binding parS DNA
NELG	≤ 0.2
VCTS	≤ 0.2
QDQT	≤ 0.2
APQI	≤ 0.2
TGHY	≤ 0.2
LTYE	≤ 0.2
FDTS	≤ 0.2
VQYL	≤ 0.2
GTNP	≤ 0.2
RSGD	≤ 0.2
RIGY	0.51
RSGN	0.46
RCGY	0.43
RSGS	0.983
LCDD	≤ 0.2
TNCY	≤ 0.2
FSDT	≤ 0.2
KCRM	≤ 0.2
RMIQ	≤ 0.2
RMIK	≤ 0.2
RMPT	0.625
RMIT	0.752
RMPH	≤ 0.2
RMPR	≤ 0.2
VQYW	≤ 0.2

Variant	one-hybrid fitness for binding parS DNA
INEC	≤ 0.2
RQWY	0.418
TEPE	≤ 0.2
RSAC	0.932
RSAN	0.426
RSAH	0.226
RPAC	≤ 0.2
REAC	≤ 0.2
RCAC	1.02
IILS	≤ 0.2
TCRI	≤ 0.2
KHHT	≤ 0.2
HMNT	≤ 0.2
RTPQ	≤ 0.2
RTPP	≤ 0.2
RTIG	0.98
RTIK	≤ 0.2
RTIF	0.233
RTPG	0.764
KRWW	≤ 0.2
KLNR	≤ 0.2
RHAA	0.534
RHFA	0.516
NHAA	≤ 0.2
VDYT	≤ 0.2

Variant	one-hybrid fitness for binding parS DNA
NQNT	≤ 0.2
HAPR	≤ 0.2
EKTR	≤ 0.2
RCKA	0.844
PFKA	≤ 0.2
RHVA	0.499
RWVA	0.329
RFVA	0.44
RWKA	0.574
RPKA	≤ 0.2
RHKA	0.692
RGKA	0.475
DHKA	≤ 0.2
RWYA	0.348
RFKA	0.571
KSVS	≤ 0.2
ATSF	≤ 0.2
PVTI	≤ 0.2
GNRN	≤ 0.2
MTHT	≤ 0.2
IATE	≤ 0.2
RDKA	≤ 0.2
RSKA	0.716
REKA	≤ 0.2
QRTQ	≤ 0.2

Variant	one-hybrid fitness for binding parS DNA
GFIG	≤ 0.2
RLWH	0.3
RLRR	≤ 0.2
RLST	0.939
RLWT	0.889
RLSM	0.329
RLGT	0.925
RLRM	0.376
RLSK	≤ 0.2
RLWP	0.201
RLGR	≤ 0.2
RLRT	0.834
RLGF	0.278
FKLC	≤ 0.2
YRAS	0.283
WVWC	≤ 0.2
TRNR	≤ 0.2
QCLA	≤ 0.2
HCDK	≤ 0.2
RLQT	0.946
RLYT	0.943
RLYM	0.364
RLLD	0.231
RLLT	0.961
RLQF	0.229

Variant	one-hybrid fitness for binding parS DNA
RLCD	≤ 0.2
RLQK	≤ 0.2
RLYQ	≤ 0.2
RLLP	≤ 0.2
RLCT	0.923
RLCP	≤ 0.2
YINM	≤ 0.2
QHNA	≤ 0.2
HQSH	≤ 0.2
KQRG	≤ 0.2
FYRR	≤ 0.2
EMVC	≤ 0.2
TCPF	≤ 0.2
RLHT	0.937
RLHR	≤ 0.2
RLHY	0.473
RHNF	≤ 0.2
RHYG	0.95
RHQG	0.973
RHYD	≤ 0.2
RHYP	≤ 0.2
RHQR	≤ 0.2
RHIG	0.705
RHNR	≤ 0.2
RHPG	0.451

Variant	one-hybrid fitness for binding parS DNA
RHNG	0.953
REQG	≤ 0.2
RHIF	≤ 0.2
HCSV	≤ 0.2
DCCS	≤ 0.2
HYWT	≤ 0.2
QSAL	≤ 0.2
FRKP	≤ 0.2
GIVG	≤ 0.2
PFTT	≤ 0.2
ALPV	≤ 0.2
QCAF	≤ 0.2
RHDD	≤ 0.2
RHCK	≤ 0.2
RHLF	0.23
RHLQ	≤ 0.2
RHHQ	≤ 0.2
RHDN	0.33
RHLG	0.967
RHCG	0.95
RHDG	0.917
RHHG	0.967
RHHK	≤ 0.2
RHCM	≤ 0.2
KRLV	≤ 0.2

From a collection of fitness landscapes (doi:10.1016/j.celrep.2020.107928)
